Potency and outcome data for nine compounds are collected here from PubChem BioAssay (Tox21).

Assay [1] can be described thus: qHTS assay to identify small molecule antagonists of the estrogen receptor alpha (ER-alpha) signaling pathway - cell viability counter screen (AID 743074; calls by dose curve;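 further: HEK293 cells carrying ER-alpha-UAS-bla reporter stimulated with 17beta-estradiol; nearly all actives have a fitted effect of over 45% in size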).
The nature of assay [2]: qHTS assay to identify small molecule antagonists of the estrogen receptor alpha (ER-alpha) signaling pathway using the BG1 cell line - cell viability counter screen (AID 743081).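 Further: compound given together with 17beta-estradiol as the ER stimulus; series mostly up to about 70 µM; nearly all actives have a fitted effect of over 45% in size.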 A general note: In qHTS, concentration-response curves come from the screen itself.
The target of another assay is Aromatase (Homo sapiens) (UniProt P11511). The assay can be described thus: qHTS assay to identify aromatase inhibitors (AID 743083). Further: series mostly up to about 70 µM; nearly all actives have a fitted effect of over 55% in size.
Chain of Aromatase (Homo sapiens) (P11511 whole entry, looked up): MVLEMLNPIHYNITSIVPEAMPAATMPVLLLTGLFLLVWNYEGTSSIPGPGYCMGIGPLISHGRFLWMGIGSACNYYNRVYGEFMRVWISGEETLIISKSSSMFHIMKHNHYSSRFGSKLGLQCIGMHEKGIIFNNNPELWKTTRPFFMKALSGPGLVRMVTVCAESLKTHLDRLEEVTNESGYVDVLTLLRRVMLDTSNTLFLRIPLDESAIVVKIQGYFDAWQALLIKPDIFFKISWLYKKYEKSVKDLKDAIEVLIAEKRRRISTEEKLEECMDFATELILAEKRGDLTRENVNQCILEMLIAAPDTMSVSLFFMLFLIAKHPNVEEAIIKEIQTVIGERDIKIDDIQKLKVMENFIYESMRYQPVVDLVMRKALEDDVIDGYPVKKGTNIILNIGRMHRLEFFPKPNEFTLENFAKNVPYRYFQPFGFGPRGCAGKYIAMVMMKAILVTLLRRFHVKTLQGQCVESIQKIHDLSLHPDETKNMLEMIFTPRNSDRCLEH
Assay [3] in a line: qHTS assay to identify aromatase inhibitors - cell viability counter screen (AID 743084).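 Further: cells stimulated with testosterone during compound exposure; nearly all actives have a fitted effect of over 55% in size.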 Further: potency means the concentration at half of the fitted maximal effect.
A short description of assay [4]: qHTS assay to identify small molecule that activate the aryl hydrocarbon receptor (AhR) signaling pathway - cell viability counter screen (AID 743086). Further: nearly all actives have a fitted effect of over 45% in size. Further: potency means the concentration at half of the fitted maximal effect. The method, boiled down: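 HepG2-AhR-luc (HG2L7.5c1) cells, 4000/well, were preincubated 5 h at 37C, exposed to compound in qHTS format for 24 hr at 37C, then given CellTiter-Fluor for 30 min; viability was read as fluorescence in the reporter wells.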

The nature of assay [5]: qHTS assay to identify small molecule antagonists of the peroxisome proliferator-activated receptor gamma (PPARg) signaling pathway - cell viability counter screen (AID 743194). Further: nearly all actives have a fitted effect of over 55% in size. The procedure, abridged: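 PPARg-UAS-bla HEK293H cells were plated, rested 5 h at 37 C, then treated with compounds plus rosiglitazone (50 nM final) for 17 h at 37 C; viability was then read by CellTiter-Glo luminescence after 30 min at room temperature.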

The nature of assay [6]: qHTS assay for small molecule agonists of the antioxidant response element (ARE) signaling pathway (AID 743202; active means well fitted activation curve with a large enough effect in the signal ratio in the repeat runs, not every such curve was filed as active; the % refers to the signal ratio). The procedure, abridged:
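Compounds delivered in DMSO to ARE-bla HepG2 cells (2,000 cells/well, pre-incubated 5 h) and left 16 h at 37 C. LiveBLAzer B/G FRET substrate then added for 2 h at RT before fluorescence reading.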

A short description of assay [7]: qHTS assay for small molecule activators of the heat shock response signaling pathway - cell viability counter screen (AID 743209). Further: nearly all actives have a fitted effect of over 50% in size. The procedure, abridged:
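Luminescence from CellTiter-Glo, added after the beta-lactamase FRET read, gave the viability signal. Cells were HSE-bla HeLa treated with DMSO-dissolved compounds for 5 h at 37 C following overnight plating.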

Assay [8] is described as follows: qHTS assay to identify small molecule antagonists of the thyroid receptor (TR) signaling pathway (AID 743065). Further: nearly all actives have a fitted effect of over 55% in size. Further: potency means the concentration at half of the fitted maximal effect. The procedure, abridged: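 GH3.TRE-Luc rat pituitary cells carrying two TR response elements driving luciferase were plated for 4 h, given compound plus 1 nM T3 (final), and incubated 23.5 h at 37 C. ONE-Glo luminescence measured reporter inhibition; CellTiter-Fluor fluorescence tracked cytotoxicity.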

The subject of assay [9] is thyroid hormone receptor (rat, GH3 cells). The assay is described as follows: qHTS assay to identify small molecule agonists of the thyroid receptor (TR) signaling pathway (AID 743066; calls by dose curve).
Assay [10] is described as follows: qHTS assay for small molecule agonists of the antioxidant response element (ARE) signaling pathway - cell viability counter screen (AID 743203; calls by dose curve; further: nearly all actives have a fitted effect of over 55% in size). The procedure, abridged: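 HepG2 cells carrying ARE-driven beta-lactamase; 2,000 cells/well; 5 hrs plating; compound pinned from DMSO; 16 hrs 37C/5% CO2; CellTiter-Glo added; 30 min RT; luminescence.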
Assay [11] is described as follows: qHTS assay for small molecule activators of the heat shock response signaling pathway (AID 743210; active means well fitted activation curve with a large enough effect in the signal ratio in the repeat runs, with a control signal flat, not every such curve was filed as active; the % refers to the signal ratio;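 further: HeLa cells with beta-lactamase reporter driven by heat shock elements; series mostly up to about 63 µM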). The procedure, abridged: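 Reporter gene assay: HeLa cells stably bearing an HSE-bla construct, compound treatment 5 h at 37 C, LiveBLAzer substrate 2.5 h at RT, fluorescence intensity.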
Assay [12] can be described thus: qHTS assay to identify small molecule agonists of the peroxisome proliferator-activated receptor delta (PPARd) signaling pathway - cell viability counter screen (AID 743211). Further: nearly all actives have a fitted effect of over 55% in size. Further: potency means the concentration at half of the fitted maximal effect. The method, boiled down:
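Viability of GeneBLAzer PPARd UAS-bla HEK293H cells was assessed after 17 h compound incubation at 37C, using CellTiter-Glo reagent added after the reporter read and luminescence recorded 30 min later.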

The target in assay [13] is Aryl hydrocarbon receptor (Homo sapiens) (UniProt P35869). The assay is described as follows: qHTS assay to identify small molecule that activate the aryl hydrocarbon receptor (AhR) signaling pathway (AID 743085). Further: nearly all actives have a fitted effect of over 15% in size. Further: potency means the concentration at half of the fitted maximal effect.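 On activation: HG2L7.5c1 human HepG2 liver cells with stably integrated DRE-driven firefly reporter; series mostly up to about 70 µM.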 The procedure, abridged:
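Steps: seed HepG2-AhR-luc cells; allow 5 h at 37C; pin-transfer test compound or vehicle; incubate 24 h at 37C; add viability dye (30 min, 37C) and read fluorescence; add luciferase substrate (30 min, RT) and read luminescence.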

For assay [14], the target named is Peroxisome proliferator-activated receptor gamma (Homo sapiens) (UniProt P37231). The assay is described as follows: qHTS assay to identify small molecule agonists of the peroxisome proliferator-activated receptor gamma (PPARg) signaling pathway (AID 743094; active means well fitted activation curve with a large enough effect in the signal ratio in the repeat runs, not every such curve was filed as active; the % refers to the signal ratio). The method, boiled down: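 Beta-lactamase FRET fluorescence was the read-out after a 1 h room-temperature substrate step, following 17 h compound treatment at 37C of HEK293H cells expressing a UAS-driven bla reporter responsive to PPARg.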
Chain of Peroxisome proliferator-activated receptor gamma (Homo sapiens) (P37231 whole entry, looked up): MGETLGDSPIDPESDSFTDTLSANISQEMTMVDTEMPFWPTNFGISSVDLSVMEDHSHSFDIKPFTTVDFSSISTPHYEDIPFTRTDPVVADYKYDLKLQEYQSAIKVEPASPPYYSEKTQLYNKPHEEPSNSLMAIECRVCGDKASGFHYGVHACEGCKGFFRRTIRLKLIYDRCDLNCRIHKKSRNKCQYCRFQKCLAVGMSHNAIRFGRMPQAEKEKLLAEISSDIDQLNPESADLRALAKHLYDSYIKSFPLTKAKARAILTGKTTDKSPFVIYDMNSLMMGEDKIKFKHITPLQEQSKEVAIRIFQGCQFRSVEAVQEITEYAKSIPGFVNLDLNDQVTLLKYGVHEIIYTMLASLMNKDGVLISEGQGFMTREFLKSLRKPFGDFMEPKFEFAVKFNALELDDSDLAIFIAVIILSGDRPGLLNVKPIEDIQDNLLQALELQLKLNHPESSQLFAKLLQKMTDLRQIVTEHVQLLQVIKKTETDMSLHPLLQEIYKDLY

Assay [15] has as its target Estrogen receptor (Homo sapiens) (UniProt P03372). The assay can be described thus: qHTS assay to identify small molecule antagonists of the estrogen receptor alpha (ER-alpha) signaling pathway (AID 743069; active means well fitted curve in the direction sought with a large enough effect in the signal ratio in the repeat runs, not every such curve was filed as active; the % refers to the signal ratio). The method, boiled down: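 Estradiol-stimulated ER-alpha-UAS-bla HEK293 cells, 18 hr compound exposure at 37C. LiveBLAzer B/G substrate, 2 hr RT, fluorescence read.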

For assay [16] the target is unchanged. The assay is described as follows: qHTS assay to identify small molecule agonists of the estrogen receptor alpha (ER-alpha) signaling pathway (AID 743075; calls by dose curve;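 further: HEK293 GripTite cells with ER-alpha and UAS-driven beta-lactamase reporter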).
For assay [17] the target is unchanged. The assay can be described thus: qHTS assay to identify small molecule agonists of the estrogen receptor alpha (ER-alpha) signaling pathway using the BG1 cell line (AID 743079). Further: nearly all actives have a fitted effect of over 20% in size. Further: potency means the concentration at half of the fitted maximal effect.
Assay [18] can be described thus: qHTS assay to identify small molecule antagonists of the estrogen receptor alpha (ER-alpha) signaling pathway using the BG1 cell line (AID 743080; calls by dose curve;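 further: BG1 cells stimulated with 17beta-estradiol alongside compound; series mostly up to about 70 µM; nearly all actives have a fitted effect of over 25% in size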). The procedure, abridged: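 Quantitative HTS on the Tox21 10K library: BG1 cells with endogenous ER-alpha and ERE-luciferase reporter, 17beta-estradiol stimulation, 21.5 h compound exposure, luminescence endpoint with parallel fluorescence cytotoxicity counter-read.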

Assay [19] concerns the target Peroxisome proliferator-activated receptor gamma (Homo sapiens) (UniProt P37231). The assay can be described thus: qHTS assay to identify small molecule antagonists of the peroxisome proliferator-activated receptor gamma (PPARg) signaling pathway (AID 743191; calls by dose curve; further: series mostly up to about 63 µM; nearly all actives have a fitted effect of over 30% in size). The method, boiled down:
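GeneBLAzer PPARg UAS-bla HEK293H cells carrying a UAS-driven beta-lactamase reporter were plated at 3000 cells/well, preincubated 5 h at 37C, then given compound for 17 h at 37C; LiveBLAzer B/G FRET substrate was read after 1 h at room temperature.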

Several values for one entry are separate records, joined by “and”; a condition that tells them apart may be missing. Equal entries are not always repeated. Results filed as inconclusive are left out. More than one record can exist for a structure, and the calls need not agree. Activity calls are given as the source filed them. Unless noted, the call rests on the fitted dose curve; in most records, active means well fitted curve in the direction sought with a large enough effect in the repeat runs; inconclusive means weak or mixed curves; inactive means no such curve, though single readings can be large; an effect the other way counts as inactive or inconclusive.

Chain of Aryl hydrocarbon receptor (Homo sapiens) (P35869 whole entry, looked up): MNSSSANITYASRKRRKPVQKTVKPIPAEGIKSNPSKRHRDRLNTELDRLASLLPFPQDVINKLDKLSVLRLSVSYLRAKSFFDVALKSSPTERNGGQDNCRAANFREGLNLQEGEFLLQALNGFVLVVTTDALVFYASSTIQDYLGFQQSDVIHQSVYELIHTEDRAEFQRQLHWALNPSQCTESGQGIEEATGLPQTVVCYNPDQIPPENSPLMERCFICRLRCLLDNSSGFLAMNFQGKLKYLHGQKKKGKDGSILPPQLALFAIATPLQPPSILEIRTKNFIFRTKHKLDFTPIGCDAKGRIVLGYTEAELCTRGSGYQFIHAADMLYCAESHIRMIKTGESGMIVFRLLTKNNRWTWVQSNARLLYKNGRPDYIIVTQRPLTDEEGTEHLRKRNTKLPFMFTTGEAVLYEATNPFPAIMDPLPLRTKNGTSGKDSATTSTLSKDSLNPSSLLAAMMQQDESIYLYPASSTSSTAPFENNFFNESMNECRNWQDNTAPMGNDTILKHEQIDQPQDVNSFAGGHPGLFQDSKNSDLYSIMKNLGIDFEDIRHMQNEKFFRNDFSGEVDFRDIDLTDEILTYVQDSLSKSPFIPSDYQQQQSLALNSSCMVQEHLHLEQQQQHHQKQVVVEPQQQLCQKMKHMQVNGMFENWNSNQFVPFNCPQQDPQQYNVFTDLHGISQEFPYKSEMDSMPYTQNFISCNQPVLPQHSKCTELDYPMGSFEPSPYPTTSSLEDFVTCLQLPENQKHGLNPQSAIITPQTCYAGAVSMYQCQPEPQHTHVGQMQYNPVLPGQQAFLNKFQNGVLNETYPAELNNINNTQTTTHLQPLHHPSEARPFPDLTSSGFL
Chain of Estrogen receptor (Homo sapiens) (P03372 whole entry, looked up): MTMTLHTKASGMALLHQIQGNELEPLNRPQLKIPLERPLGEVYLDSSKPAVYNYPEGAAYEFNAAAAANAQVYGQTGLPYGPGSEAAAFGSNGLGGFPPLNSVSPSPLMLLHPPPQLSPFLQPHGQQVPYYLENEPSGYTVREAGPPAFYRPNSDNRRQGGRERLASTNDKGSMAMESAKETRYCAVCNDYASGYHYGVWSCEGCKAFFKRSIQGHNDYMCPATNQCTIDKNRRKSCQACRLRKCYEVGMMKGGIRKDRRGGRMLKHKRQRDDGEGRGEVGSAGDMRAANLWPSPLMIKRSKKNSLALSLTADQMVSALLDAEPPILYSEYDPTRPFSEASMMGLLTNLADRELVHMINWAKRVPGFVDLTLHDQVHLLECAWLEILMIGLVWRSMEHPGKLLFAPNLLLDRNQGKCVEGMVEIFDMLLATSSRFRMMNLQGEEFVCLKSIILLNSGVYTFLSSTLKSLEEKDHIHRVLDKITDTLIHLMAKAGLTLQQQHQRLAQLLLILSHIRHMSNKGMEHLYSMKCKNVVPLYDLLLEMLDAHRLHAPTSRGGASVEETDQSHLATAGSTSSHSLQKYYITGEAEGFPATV

With `C=C[C@H]1CN2CC[C@H]1C[C@@H]2[C@@H](O)c1ccnc2ccc(OC)cc12`, the Potency result (in [1]; in assay [2]; with Aromatase (Homo sapiens); in [3]; in [4]; in assay [5]) was “inactive” each time. The Potency entry in [6] and in [7] was “inactive” in each case.

With `C=CCOC(=O)C(=C)C`, the Potency result in assay [8], in [9], in [2], in [4], in [5] and in [6] was “inactive” each time. In addition, the Potency result in [10], in assay [7] and in [12] was “inactive” throughout. For the same compound, in assay [11], the call was inactive.

As for `CC/C(=C(/CC)c1ccc(O)cc1)c1ccc(O)cc1`, the Potency entry in assay [1], in assay [2], in assay [4] and in assay [7] was “inactive” each time. The Potency entry in [3] is “inactive and 68 µM (active)”; in [12] it was 61.6 µM (active).

As to `C[C@]12CC[C@@H]3c4ccc(O)cc4CC[C@H]3[C@@H]1CC[C@@H]2O`, the Potency in assay [8] is 27.3 µM (active) and 30.6 µM (active). Besides, the Potency entry (in [9]; in assay [1]; in [2]; with Aromatase (Homo sapiens); in [3]; in assay [13]) was “inactive” throughout. In addition, the Potency entry in assay [4], in assay [5] and in [7] was “inactive” throughout. Also, the compound was classed as inactive in assay [11].

For `Clc1ccc(Sc2cc(Cl)c(Cl)cc2Cl)cc1`, the Potency result (in [8]; in assay [9]; in [1]; in assay [2]; in the assay with Aromatase (Homo sapiens); in assay [3]) was “inactive” throughout. In addition, the Potency entry in [4], in [5], in assay [6], in assay [7] and in assay [12] was “inactive” throughout. In assay [14], the outcome was inactive.

For `Cc1ccc(S(=O)(=O)NCl)cc1`, the Potency result in assay [9], in [15], in [1], in assay [16], in assay [17] and in assay [18] was “inactive” throughout. For the same compound, the Potency result (in [2]; in the assay with Aromatase (Homo sapiens); in assay [3]; in assay [13]; in [4]; in [19]) was “inactive” in each case. For the same compound, the Potency entry in assay [5], in assay [6], in assay [10], in assay [7] and in assay [12] was “inactive” in each case. The compound was classed as inactive in assay [14].

`CC1=CC(C)(C)Nc2ccccc21`: the Potency entry in assay [9], in [15], in assay [1], in assay [16], in assay [17] and in assay [18] was “inactive” in each case. In addition, the Potency result in assay [2], in [3], in [4], in [19], in [5] and in assay [6] was “inactive” in each case. The Potency result in assay [10], in assay [7] and in assay [12] was “inactive” each time. In addition, the call in assay [14] and in [11] was inactive.

In the case of `CC[C@]12CCCN3CCc4c(n(c5ccccc45)[C@@](O)(C(=O)OC)C1)[C@@H]32`, the Potency entry (in [9]; in [1]; in assay [2]; with Aromatase (Homo sapiens); in assay [3]; in assay [13]) was “inactive” each time. Further, the Potency result in [4], in assay [19], in assay [5], in [6] and in assay [7] was “inactive” in each case. In addition, the compound was classed as inactive in assay [14] and in assay [11].

On to `Nc1ccc2c(c1)C(=O)c1ccccc1C2=O`, for which the Potency entry (in [8]; in assay [9]; in [16]; in [2]; in the assay with Aromatase (Homo sapiens); in [19]) was “inactive” in each case. In addition, the Potency result in assay [5], in assay [10] and in assay [7] was “inactive” in each case. In addition, the Potency in assay [17] is 268 nM (active) and 686 nM (active); in assay [3], 60 µM (active) and inactive; in assay [13], 4.77 µM (active) and 3.06 µM (active); in assay [4], 60 µM (active). Besides, the result in [14] and in [11] was inactive.
